For one sequence, binding signal results are on record in PMC7862700, “An all-to-all approach to the identification of sequence-specific readers for epigenetic DNA modifications on cytosine”.

What all share (assay): DAPPL (digital affinity profiling via proximity ligation, sequencing); 10 mM Tris-HCl pH 7.5, 50 mM NaCl, 1 mM DTT, 4% glycerol, room temperature, 30 min; GST-TFs on glutathione beads, 16-mer random dsDNA library, 0.1% formaldehyde crosslink after washing; high values mean tight binding
One assay deals with T1, FEV (Homo sapiens, UniProt Q99581 1-238).
T1 sequence: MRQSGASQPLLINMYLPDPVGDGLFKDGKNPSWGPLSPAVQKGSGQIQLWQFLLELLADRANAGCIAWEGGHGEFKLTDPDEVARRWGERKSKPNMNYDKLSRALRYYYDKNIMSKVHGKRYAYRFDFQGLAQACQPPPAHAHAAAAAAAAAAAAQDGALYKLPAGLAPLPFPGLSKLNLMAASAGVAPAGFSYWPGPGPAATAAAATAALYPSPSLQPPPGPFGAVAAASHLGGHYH
Particulars: protein: recombinant; tags: N-terminal GST; dsDNA, one strand shown. A digest of the protocol:
(§1)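 Human transcription factors carrying a GST fusion were produced in yeast, bound to glutathione beads, tagged with DNA barcodes and pooled together with a tag-only sample. Each pool was held with 200 nmole of a random double-stranded 16-mer DNA library in Tris/NaCl/DTT/glycerol buffer for 30 min at room temperature, then washed, crosslinked in 0.1% formaldehyde, proximity-ligated with BsaI/T4 ligase (1 h, 37 °C), PCR-amplified and sequenced on an Illumina NextSeq500. Binding signal is the read frequency of each hexamer for a given factor divided by its frequency in the tag-only sample.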

In a further assay the target is ETV5 (Homo sapiens, UniProt P41161 1-510). Particulars: protein: recombinant; tags: N-terminal GST; dsDNA, one strand shown. Put shortly:
as §1

The target of the next assay is HSF1 (Homo sapiens, UniProt Q00613 1-529). Particulars: protein: recombinant; tags: N-terminal GST; chain copies: 3; dsDNA, one strand shown. Put shortly:
as §1

The target in another assay is T2, SPIC (Homo sapiens, UniProt Q8N5J4 1-248).
T2 sequence: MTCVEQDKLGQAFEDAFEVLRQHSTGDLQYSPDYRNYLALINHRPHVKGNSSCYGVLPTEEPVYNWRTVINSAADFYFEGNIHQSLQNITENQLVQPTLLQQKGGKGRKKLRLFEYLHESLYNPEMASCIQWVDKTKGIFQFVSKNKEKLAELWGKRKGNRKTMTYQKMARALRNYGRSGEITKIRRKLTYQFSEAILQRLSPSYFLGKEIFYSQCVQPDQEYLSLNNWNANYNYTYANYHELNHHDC
The conditions noted are these: protein: recombinant; tags: N-terminal GST; dsDNA, one strand shown. A digest of the protocol: as §1

The next assay deals with ELF4 (Homo sapiens, UniProt Q99607 1-663). Particulars: protein: recombinant; tags: N-terminal GST; dsDNA, one strand shown. A digest of the protocol:
as §1

The next assay concerns the target T3, ELK4 (Homo sapiens, UniProt P28324-2 1-405).
T3 sequence: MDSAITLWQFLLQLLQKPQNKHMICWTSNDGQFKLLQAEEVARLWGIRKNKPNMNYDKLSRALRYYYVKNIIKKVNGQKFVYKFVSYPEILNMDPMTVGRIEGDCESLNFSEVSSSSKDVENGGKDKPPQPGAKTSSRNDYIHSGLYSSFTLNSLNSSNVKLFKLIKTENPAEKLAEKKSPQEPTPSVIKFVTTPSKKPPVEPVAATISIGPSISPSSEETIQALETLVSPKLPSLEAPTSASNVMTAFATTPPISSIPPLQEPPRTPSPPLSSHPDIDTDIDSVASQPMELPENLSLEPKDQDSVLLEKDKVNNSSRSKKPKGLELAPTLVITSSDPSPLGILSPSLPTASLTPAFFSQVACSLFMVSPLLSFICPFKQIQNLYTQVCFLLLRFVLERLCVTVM
Particulars: protein: recombinant; tags: N-terminal GST; dsDNA, one strand shown. Put shortly:
as §1

The target in the next assay is T4, ETV2 (Homo sapiens, UniProt O00321 1-342).
T4 sequence: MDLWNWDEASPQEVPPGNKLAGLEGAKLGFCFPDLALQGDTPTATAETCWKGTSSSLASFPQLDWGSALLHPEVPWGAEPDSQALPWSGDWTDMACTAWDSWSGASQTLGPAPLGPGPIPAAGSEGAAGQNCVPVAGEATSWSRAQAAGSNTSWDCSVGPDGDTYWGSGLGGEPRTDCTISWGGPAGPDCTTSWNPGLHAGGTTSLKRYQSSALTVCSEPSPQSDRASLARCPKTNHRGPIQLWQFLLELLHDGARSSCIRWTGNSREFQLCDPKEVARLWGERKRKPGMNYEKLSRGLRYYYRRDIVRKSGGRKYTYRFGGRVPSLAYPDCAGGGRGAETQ
The conditions noted are these: protein: recombinant; tags: N-terminal GST; dsDNA, one strand shown. Put shortly:
as §1

The target of a further assay is T5, ELF3 (Homo sapiens, UniProt P78545 1-371).
T5 sequence: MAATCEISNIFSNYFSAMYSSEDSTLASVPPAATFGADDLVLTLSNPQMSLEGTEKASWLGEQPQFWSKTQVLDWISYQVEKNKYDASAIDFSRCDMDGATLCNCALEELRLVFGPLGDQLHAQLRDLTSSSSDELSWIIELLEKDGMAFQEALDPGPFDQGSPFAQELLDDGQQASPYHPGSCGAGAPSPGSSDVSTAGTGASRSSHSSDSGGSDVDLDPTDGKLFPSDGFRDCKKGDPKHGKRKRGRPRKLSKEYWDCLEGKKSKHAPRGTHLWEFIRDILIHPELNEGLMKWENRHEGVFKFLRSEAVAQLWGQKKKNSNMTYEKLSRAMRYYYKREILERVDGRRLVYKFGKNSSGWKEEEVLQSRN
The conditions noted are these: protein: recombinant; tags: N-terminal GST; dsDNA, one strand shown. A digest of the protocol:
as §1

In the next assay the target is CRX (Homo sapiens, UniProt O43186 1-299). Particulars: protein: recombinant; tags: N-terminal GST; dsDNA, one strand shown. Put shortly:
as §1

The next assay deals with ETV1 (Homo sapiens, UniProt P50549 1-477). The conditions noted are these: protein: recombinant; tags: N-terminal GST; dsDNA, one strand shown. Put shortly:
as §1

A further assay deals with T6, ERF (Homo sapiens, UniProt P50548 1-548).
T6 sequence: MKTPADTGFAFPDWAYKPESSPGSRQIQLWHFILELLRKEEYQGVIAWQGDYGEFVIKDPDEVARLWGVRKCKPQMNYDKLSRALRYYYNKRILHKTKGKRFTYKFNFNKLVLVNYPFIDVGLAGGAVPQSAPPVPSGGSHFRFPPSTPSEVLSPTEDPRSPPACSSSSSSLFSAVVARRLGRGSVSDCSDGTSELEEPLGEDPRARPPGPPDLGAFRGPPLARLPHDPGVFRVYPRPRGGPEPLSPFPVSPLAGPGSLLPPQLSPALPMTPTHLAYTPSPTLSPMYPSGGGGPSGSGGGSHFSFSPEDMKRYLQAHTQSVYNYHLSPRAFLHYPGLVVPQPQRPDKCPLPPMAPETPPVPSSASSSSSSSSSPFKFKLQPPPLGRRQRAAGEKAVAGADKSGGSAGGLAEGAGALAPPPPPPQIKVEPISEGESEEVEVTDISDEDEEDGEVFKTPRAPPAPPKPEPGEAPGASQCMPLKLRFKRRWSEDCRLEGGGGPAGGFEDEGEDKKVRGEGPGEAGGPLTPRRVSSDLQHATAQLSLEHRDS
Particulars: protein: recombinant; tags: N-terminal GST; dsDNA, one strand shown. A digest of the protocol:
as §1

Another assay concerns the target T7, ETV3L (Homo sapiens, UniProt Q6ZN32 1-361).
T7 sequence: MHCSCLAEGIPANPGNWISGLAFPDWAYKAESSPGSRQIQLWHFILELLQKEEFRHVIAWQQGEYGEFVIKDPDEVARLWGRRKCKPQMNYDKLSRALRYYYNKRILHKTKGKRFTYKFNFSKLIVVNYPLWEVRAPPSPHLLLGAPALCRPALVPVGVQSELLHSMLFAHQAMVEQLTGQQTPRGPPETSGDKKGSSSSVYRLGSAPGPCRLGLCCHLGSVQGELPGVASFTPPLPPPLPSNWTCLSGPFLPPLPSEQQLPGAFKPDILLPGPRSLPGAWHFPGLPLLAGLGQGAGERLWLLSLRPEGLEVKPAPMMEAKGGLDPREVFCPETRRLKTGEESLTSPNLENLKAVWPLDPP
Particulars: protein: recombinant; tags: N-terminal GST; dsDNA, one strand shown. Put shortly:
as §1

The target of a further assay is T8, ETS2 (Homo sapiens, UniProt P15036 1-469).
T8 sequence: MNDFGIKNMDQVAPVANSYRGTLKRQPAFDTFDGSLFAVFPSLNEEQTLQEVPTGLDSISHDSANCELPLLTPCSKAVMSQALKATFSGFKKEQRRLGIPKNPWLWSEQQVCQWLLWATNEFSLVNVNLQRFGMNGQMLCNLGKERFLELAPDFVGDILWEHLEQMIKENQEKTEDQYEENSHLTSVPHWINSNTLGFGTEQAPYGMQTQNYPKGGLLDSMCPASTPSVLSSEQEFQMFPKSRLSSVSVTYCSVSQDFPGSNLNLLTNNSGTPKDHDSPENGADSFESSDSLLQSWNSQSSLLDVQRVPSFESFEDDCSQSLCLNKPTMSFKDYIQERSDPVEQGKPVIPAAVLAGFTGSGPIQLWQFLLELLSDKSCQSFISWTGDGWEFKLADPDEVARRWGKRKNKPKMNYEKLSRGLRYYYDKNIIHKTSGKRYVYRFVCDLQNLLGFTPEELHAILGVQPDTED
The conditions noted are these: protein: recombinant; tags: N-terminal GST; dsDNA, one strand shown. Put shortly:
as §1

Another assay deals with T9, SPDEF (Homo sapiens, UniProt O95238 1-335).
T9 sequence: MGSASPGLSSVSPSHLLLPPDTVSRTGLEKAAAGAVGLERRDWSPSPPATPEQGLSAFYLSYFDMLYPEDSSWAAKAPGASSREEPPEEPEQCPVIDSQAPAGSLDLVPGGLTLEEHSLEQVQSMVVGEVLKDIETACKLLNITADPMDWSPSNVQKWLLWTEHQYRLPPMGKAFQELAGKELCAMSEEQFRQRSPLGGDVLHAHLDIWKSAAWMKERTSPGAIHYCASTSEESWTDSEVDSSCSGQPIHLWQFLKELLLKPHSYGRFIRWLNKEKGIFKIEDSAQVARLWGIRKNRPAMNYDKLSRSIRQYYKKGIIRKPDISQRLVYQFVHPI
The conditions noted are these: protein: recombinant; tags: N-terminal GST; dsDNA, one strand shown. A digest of the protocol:
as §1

Another assay has as its target T10, ETV7 (Homo sapiens, UniProt Q9Y603 1-341).
T10 sequence: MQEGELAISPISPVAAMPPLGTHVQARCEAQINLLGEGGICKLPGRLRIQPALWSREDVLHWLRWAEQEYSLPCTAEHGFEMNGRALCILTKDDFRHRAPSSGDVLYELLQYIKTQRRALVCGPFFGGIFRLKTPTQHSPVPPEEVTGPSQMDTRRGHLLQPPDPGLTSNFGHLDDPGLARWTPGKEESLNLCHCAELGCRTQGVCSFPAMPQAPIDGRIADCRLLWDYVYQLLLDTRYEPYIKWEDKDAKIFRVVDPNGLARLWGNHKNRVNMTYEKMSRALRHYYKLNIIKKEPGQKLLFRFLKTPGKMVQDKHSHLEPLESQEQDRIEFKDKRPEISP
Particulars: protein: recombinant; tags: N-terminal GST; dsDNA, one strand shown. A digest of the protocol: as §1

The target in a further assay is T11, ELF5 (Homo sapiens, UniProt Q9UKW6-2 1-255).
T11 sequence: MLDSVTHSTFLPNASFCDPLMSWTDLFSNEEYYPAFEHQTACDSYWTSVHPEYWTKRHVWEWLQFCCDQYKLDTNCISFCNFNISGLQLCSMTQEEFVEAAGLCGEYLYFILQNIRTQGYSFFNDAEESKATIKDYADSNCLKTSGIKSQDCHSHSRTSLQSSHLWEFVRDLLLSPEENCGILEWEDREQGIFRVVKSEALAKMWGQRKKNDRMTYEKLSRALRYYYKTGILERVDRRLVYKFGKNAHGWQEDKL
Particulars: protein: recombinant; tags: N-terminal GST; dsDNA, one strand shown. A digest of the protocol: as §1

Another assay addresses T12, ETV3 (Homo sapiens, UniProt P41162-2 1-143).
T12 sequence: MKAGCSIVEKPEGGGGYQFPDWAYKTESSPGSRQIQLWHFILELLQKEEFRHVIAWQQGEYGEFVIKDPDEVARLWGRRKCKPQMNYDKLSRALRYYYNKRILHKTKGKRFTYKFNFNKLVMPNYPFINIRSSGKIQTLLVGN
The conditions noted are these: protein: recombinant; tags: N-terminal GST; dsDNA, one strand shown. A digest of the protocol: as §1

The next assay addresses ETV6 (Homo sapiens, UniProt P41212 1-452). The conditions noted are these: protein: recombinant; tags: N-terminal GST; dsDNA, one strand shown. A digest of the protocol:
as §1

ETV6, sequence (P41212 whole entry): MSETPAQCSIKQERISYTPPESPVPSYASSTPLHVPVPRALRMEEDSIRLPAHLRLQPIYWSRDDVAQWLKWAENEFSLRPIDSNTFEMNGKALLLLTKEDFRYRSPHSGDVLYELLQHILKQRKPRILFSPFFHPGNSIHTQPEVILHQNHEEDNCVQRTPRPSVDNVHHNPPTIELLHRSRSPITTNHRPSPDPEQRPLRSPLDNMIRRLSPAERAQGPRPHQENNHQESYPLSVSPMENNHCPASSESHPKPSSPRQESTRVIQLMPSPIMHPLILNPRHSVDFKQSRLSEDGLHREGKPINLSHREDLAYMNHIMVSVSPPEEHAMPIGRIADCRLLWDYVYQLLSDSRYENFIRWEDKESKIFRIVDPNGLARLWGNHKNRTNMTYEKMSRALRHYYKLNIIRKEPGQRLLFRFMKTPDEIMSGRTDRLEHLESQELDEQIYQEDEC
ETV1, sequence (P50549 whole entry): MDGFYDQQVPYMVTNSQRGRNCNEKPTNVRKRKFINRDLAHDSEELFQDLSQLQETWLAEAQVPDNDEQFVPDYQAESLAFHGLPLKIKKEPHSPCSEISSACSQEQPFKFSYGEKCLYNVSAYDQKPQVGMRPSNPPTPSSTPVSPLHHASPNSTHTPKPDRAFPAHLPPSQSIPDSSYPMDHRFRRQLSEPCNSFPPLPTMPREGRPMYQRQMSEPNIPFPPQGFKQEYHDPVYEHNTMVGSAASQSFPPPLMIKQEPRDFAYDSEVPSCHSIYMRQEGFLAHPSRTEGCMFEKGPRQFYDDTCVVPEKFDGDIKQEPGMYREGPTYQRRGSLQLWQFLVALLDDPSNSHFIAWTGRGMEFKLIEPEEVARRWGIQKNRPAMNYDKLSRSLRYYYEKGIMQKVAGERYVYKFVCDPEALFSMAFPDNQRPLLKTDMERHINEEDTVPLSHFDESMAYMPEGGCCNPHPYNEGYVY
HSF1, sequence (Q00613 whole entry): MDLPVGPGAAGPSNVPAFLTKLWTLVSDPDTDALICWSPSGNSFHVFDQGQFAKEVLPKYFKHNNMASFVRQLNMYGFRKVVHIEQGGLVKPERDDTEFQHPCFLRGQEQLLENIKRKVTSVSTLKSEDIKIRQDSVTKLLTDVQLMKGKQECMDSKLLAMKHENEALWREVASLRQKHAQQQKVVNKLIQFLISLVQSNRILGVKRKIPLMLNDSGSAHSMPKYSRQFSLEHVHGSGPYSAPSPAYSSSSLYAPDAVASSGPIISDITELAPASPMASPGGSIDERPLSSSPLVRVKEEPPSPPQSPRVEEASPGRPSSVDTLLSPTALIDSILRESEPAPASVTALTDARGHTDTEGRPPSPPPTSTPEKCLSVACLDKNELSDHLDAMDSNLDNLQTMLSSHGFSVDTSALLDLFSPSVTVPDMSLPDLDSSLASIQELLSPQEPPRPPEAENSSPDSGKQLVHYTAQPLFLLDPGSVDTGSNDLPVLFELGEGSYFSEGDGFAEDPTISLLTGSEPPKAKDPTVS
ETV5, sequence (P41161 whole entry): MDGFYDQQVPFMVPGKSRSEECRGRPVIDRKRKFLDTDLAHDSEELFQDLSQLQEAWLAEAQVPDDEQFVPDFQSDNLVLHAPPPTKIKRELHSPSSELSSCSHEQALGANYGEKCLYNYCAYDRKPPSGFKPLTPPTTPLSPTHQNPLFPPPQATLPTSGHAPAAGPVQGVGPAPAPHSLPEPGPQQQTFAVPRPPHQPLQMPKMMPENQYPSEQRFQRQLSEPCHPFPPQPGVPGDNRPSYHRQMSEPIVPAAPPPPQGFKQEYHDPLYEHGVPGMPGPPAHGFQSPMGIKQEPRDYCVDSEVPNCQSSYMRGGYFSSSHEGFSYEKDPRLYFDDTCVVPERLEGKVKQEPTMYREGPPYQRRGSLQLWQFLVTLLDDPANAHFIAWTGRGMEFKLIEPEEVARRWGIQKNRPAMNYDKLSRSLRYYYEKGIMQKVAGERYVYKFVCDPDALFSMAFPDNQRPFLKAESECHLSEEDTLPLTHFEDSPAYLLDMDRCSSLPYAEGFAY
CRX, sequence (O43186 whole entry): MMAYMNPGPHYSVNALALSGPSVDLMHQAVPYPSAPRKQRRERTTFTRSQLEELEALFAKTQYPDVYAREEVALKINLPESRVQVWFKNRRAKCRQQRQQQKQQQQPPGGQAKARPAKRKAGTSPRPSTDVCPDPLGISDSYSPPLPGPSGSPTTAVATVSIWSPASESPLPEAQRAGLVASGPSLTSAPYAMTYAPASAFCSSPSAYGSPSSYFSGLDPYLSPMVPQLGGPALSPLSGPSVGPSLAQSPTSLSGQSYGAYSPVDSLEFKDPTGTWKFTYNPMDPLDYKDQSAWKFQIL
ELF4, sequence (Q99607 whole entry): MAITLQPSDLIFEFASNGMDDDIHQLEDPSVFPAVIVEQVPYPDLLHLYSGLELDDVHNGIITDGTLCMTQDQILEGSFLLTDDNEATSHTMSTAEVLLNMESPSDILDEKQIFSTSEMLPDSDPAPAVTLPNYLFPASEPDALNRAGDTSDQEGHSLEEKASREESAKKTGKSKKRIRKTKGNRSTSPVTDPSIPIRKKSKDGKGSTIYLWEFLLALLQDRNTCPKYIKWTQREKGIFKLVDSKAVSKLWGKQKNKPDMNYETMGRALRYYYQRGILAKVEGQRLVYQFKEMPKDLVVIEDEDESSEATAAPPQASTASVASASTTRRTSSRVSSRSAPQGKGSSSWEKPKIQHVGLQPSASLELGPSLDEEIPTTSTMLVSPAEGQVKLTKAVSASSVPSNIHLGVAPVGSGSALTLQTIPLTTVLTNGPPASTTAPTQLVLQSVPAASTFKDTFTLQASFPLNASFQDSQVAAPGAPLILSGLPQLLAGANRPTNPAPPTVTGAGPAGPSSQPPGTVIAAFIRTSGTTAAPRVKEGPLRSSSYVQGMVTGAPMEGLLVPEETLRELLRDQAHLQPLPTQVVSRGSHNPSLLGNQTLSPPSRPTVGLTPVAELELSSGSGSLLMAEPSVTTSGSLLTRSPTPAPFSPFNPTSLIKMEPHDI

Consider AAAGAC, for which the binding signal was 1.06 fold enrichment (6-mer frequency, TF over GST control) with FEV; 1.05 fold enrichment (6-mer frequency, TF over GST control) with ETV5; 1.11 fold enrichment (6-mer frequency, TF over GST control) with HSF1; 1.01 fold enrichment (6-mer frequency, TF over GST control) with SPIC; 1.04 fold enrichment (6-mer frequency, TF over GST control) in the assay with ELF4; 1.04 fold enrichment (6-mer frequency, TF over GST control) in the assay with ELK4. Further, the binding signal was 1.03 fold enrichment (6-mer frequency, TF over GST control) with ETV2; 1.01 fold enrichment (6-mer frequency, TF over GST control) in the assay with ELF3; 1.13 fold enrichment (6-mer frequency, TF over GST control) in the assay with CRX; 1.03 fold enrichment (6-mer frequency, TF over GST control) in the assay with ETV1; 1.08 fold enrichment (6-mer frequency, TF over GST control) with ERF; 1.06 fold enrichment (6-mer frequency, TF over GST control) in the assay with ETV3L. The binding signal is 1.12 fold enrichment (6-mer frequency, TF over GST control) in the assay with ETS2; 1.01 fold enrichment (6-mer frequency, TF over GST control) in the assay with SPDEF; 1.03 fold enrichment (6-mer frequency, TF over GST control) with ETV7; 1.03 fold enrichment (6-mer frequency, TF over GST control) with ELF5; 1.01 fold enrichment (6-mer frequency, TF over GST control) with ETV3; 1.16 fold enrichment (6-mer frequency, TF over GST control) with ETV6.
